BAZ2B inh – BAZ2B (human) inhibition. 360,000 compounds, 4.4% hits. AlphaScreen BAZ2B-H3K14Ac peptide displacement. Potency, µM (series often up to 114 µM), inactives show at the highest dose activity change, negative = inhibition, actives largely listed as inhibitors; note: % is set by controls: 0 for no effect and ±100 for the full control effect; nearly all actives have a fitted effect of over 60% in size
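Multi-concentration screen (max 110 uM) measuring displacement of acetylated histone H3 peptide from BAZ2B by AlphaScreen, using 50 nM protein, 50 nM peptide and 10 ug/mL streptavidin donor plus Ni-chelate acceptor beads.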
HP1b chromo inh – inhibitors of HP1-beta chromodomain binding to methylated histone tails; P83916; AlphaScreen HP1-beta / biotin-H3K9me3 peptide binding; Potency, µM (series often up to 114 µM), inactives show at the highest dose activity change, negative = inhibition, actives largely listed as inhibitors; 390,000 compounds, 0.56% hits; note: nearly all actives have a fitted effect of over 70% in size
Target sequence (P83916 whole entry, looked up): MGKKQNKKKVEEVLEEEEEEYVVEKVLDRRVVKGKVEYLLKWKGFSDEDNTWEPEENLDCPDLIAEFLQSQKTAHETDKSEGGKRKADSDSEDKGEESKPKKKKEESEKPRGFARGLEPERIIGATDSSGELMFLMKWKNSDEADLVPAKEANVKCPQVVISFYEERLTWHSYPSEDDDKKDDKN
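Compound inhibition of the preformed complex between 50 nM HP1-beta and 50 nM biotinylated H3K9me3 peptide was read by AlphaScreen. Buffer was PBS pH 7.4 with 0.01% Tween-20. Incubations ran 30 min at room temperature, with 10 ug/mL donor/acceptor beads.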
PLK1 PBD inh – inhibitors of human PLK1 polo-box domain binding; Plk1 PBD binding of FITC phosphopeptide, fluorescence polarization; 360,000 compounds, 2.8% hits; AID 720504; P53350; Potency, µM, without a hit: max response, negative = inhibition, most hits filed as inhibitors; note: series mostly up to about 57 µM; % is set by controls: 0 for no effect and ±100 for the full control effect; nearly all actives have a fitted effect of over 65% in size
ALOX12 inh – blocks human arachidonate 12S-lipoxygenase | P18054 | purified 12hLO, xylenol orange hydroperoxide absorbance | Potency, µM (highest dose often 108 µM), without a hit: at the top dose activity change, negative = inhibition, hits mostly inhibitors | 580,000 compounds, 1.1% hits | AID 1671190; note: % is set by controls: 0 for no effect and ±100 for the full control effect
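Purified human 12hLO at 150 nM in 25 mM Hepes, 0.01% Triton X-100, pH 7.0, preincubated 15 min at room temperature with compound. Reaction started with 40 uM arachidonic acid, 30 min at room temperature. Hydroperoxide measured by Fe-xylenol orange, 573/405 nm absorbance ratio.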
JMJD2A Tudor – blocks the human JMJD2A Tudor domain. AlphaScreen JMJD2A-Tudor / H3K4me3 peptide binding. O75164. Potency, µM (doses to about 114 µM), for inactives: top-dose activity change, negative = inhibition, hits mostly inhibitors. 390,000 compounds, 4.4% hits; note: % is set by controls: 0 for no effect and ±100 for the full control effect; nearly all actives have a fitted effect of over 50% in size
G9a inh – blocks human histone lysine methyltransferase G9a; Q96KQ7; G9a H3K9 monomethylation, AlphaScreen, 2 h; Potency, µM (doses to about 102 µM), inactives show top-dose activity, negative = inhibition, most hits filed as inhibitors; 350,000 compounds, 8.8% hits; AID 504332; note: % is set by controls: 0 for no effect and ±100 for the full control effect; nearly all actives have a fitted effect of over 75% in size
Target sequence (Q96KQ7 913-1193 limits assumed): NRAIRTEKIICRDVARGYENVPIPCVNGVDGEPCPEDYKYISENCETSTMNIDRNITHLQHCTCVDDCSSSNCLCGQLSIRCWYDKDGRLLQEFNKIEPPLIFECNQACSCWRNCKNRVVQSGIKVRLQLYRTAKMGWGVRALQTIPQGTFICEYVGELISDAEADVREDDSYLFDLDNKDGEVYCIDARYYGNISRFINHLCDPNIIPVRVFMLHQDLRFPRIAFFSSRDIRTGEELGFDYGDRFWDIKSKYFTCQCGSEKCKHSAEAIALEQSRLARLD
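AlphaScreen read-out: biotin-H3K9 peptide (500 nM) methylation by 20 nM enzyme with 20 uM SAM, 2 h at room temperature after 15 min compound preincubation; anti-monomethyl H3K9 antibody plus donor/acceptor beads, 10 min dark.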
* marks the source's active call; other numbers are inactive results; u = inconclusive; x = no result given; ! = not active in a repeat; [ ] = dose if it differs, or a comment. In the library only some 9% were active in any assay of this set; here they are far more common. Calls come from the whole dose curve; as a rule, active = well fitted curve in the direction sought with a large enough effect; inconclusive = small, poorly fitted or top-dose-only effect, or another doubt; inactive = no such curve, though single readings can be large; an effect the other way counts as inactive or inconclusive. Potency is the fitted concentration of half-maximal effect.

SMILES	BAZ2B inh	HP1b chromo inh	PLK1 PBD inh	ALOX12 inh	JMJD2A Tudor	G9a inh
COc1cc(OC)c([C@H]2C=C(C)[C@H]3C[C@@H]2C3(C)C)c(OC)c1	x	51%	-12%	u	30%	x
O=C(Nc1ccccc1)c1c(O)[nH]c(=S)[nH]c1=O	x	79%	-10%	u	u	x
O=C1CC(N2CC=C(c3ccc(F)cc3)CC2)C(=O)N1c1ccc(F)cc1 (stereo unspecified)	-12%	31%	-5%	u	u	25µM*
O=C(C(=O)N1CCOCC1)c1cn(Cc2ccccc2Cl)c2ccccc12	-2%	2%[57 µM]	-5%	4%	-12%	5%
CO[C@@H](COC(N)=O)C1=C(N2CC2)C(=O)C(C)=C(N2CC2)C1=O	x	x	x	x	x	-49%[12.7 µM]
O=C(c1ccccc1F)c1cn(Cc2ccc(F)cc2)c2ccccc12	11%	83%	4%	-13%	11%	-2%[59 µM]
CC(C)CCC[C@@H](C)[C@H]1CC[C@H]2[C@@H]3C(=O)C=C4C[C@@H](O)CC[C@]4(C)[C@H]3CC[C@]12C	10%	18%	u	14%	-36%	13%[12.7 µM]
N[C@@H](Cc1c[nH]c2ccccc12)c1nnc(SCc2ccc(F)cc2)o1	-12%	32%	-8%	5%	-17%	x
Cc1ccc2c(c1)CC1(CN2C)C(=O)NC(=O)N(c2cc(C)ccc2C)C1=O (stereo unspecified)	3%	67%	-15%	-22%	-29%	5.6µM*
CCN(CC)c1ccc(C=C2C(=O)N(C)C(=S)N(C)C2=O)o1	u	-25%	35%	-19%	-30%	20µM*
Cc1cc(C)cc(OCCOc2cccc(C=C3C(=O)NC(=O)NC3=O)c2)c1	-8%	88%	6µM*	13µM*	60%	-22%
COc1cccc(CNCCc2ccccc2)c1OC	-11%	8%	-7%	-2%	-12%	5%
CCC1Nc2ncnc(N3CCN(c4ccccn4)CC3)c2N(Cc2ccc(Br)cc2)C1=O (stereo unspecified)	x	1%	-17%	u	79µM*	x
Cc1ccc(NS(=O)(=O)c2ccc(OCC(=O)N3CCN(C)CC3)cc2)cc1	-12%	18%	-8%	49%	-10%	x
CC(C)C1(C)N=C(c2ncccc2C(=O)O)NC1=O (stereo unspecified)	28µM*	-3%	1%	u	22µM*	32µM*
NC(N)=NCCC[C@H](N)C(=O)O	x	x	x	3%	x	54%[12.7 µM]
O=C1NC(=O)C2(Cc3ccccc3N3CCCC32)C(=O)N1Cc1ccccc1 (stereo unspecified)	1%	33%	-22%	0%	-29%	35µM*
O=c1[nH]c(=O)n(Cc2ccccc2)c(O)c1/C=N/NCCO	50µM*	36%	-2%	351%	56µM*	50µM*
O=C1CC(=O)N(c2ccc3c(c2)OCO3)C(=O)N1	1%	44%	u	-26%	-2%[11.4 µM]	u
Nc1ccc(Oc2cccc(Oc3ccc(N)cc3)c2)cc1	40µM*	u	-11%	-16%	u	45µM*
CCCCCSc1cc(OC)c(CCNC)cc1OC	u	-38%	-11%	u	u	u
CC1=NCCc2c1[nH]c1cc(O)ccc21	4%	39%	1.2µM*	u	-19%	1.4µM*!
CCN(CC)C(=O)c1ccc(NC(=O)CCn2nc(-c3ccc(C)cc3)c3ccccc3c2=O)cc1	-19%	2%	x	-3%	-30%	u
C=CCOC(Cn1ccnc1)c1ccc(Cl)cc1Cl (stereo unspecified)	-37%	5%	-14%	22%	-27%	-6%[12.7 µM]
COc1ccc(-n2c(-c3ccccc3[N+](=O)[O-])nc3ccccc3c2=O)cc1	u	-18%	21µM*	3%	u	21%
SMILES	BAZ2B inh	HP1b chromo inh	PLK1 PBD inh	ALOX12 inh	JMJD2A Tudor	G9a inh
CCOc1cccc(CNCCc2ccc(OC)cc2)c1	x	x	x	-48%	x	x
CCOc1ccc(N2C(=O)NC(=O)/C(=C\c3ccc(N4CCOCC4)cc3C)C2=O)cc1	u	62%	6.7µM*	u	-10%	-14%[12.7 µM]
O=c1[nH]c(=O)n(-c2ccccc2)c(O)c1/C=C/C=Nc1ccccc1	-7%	28%	47%	u	-15%	6%[59 µM]
COC(=O)N1CCN(C(=O)Cc2ccc(Cl)c(Cl)c2)C(CN2CCCC2)C1 (stereo unspecified)	-8%	x	x	43%	x	35µM*!
CC12CC[C@H]3[C@@H](CCC4(O)C[C@H](O)CCC34/C=N/NC(=O)c3ccc(O)cc3)C1(O)CCC2C1=CC(=O)OC1 (stereo partly specified)	-4%	46%	-2%	21%	-6%	x
CC(C)CS(=O)(=O)C1=NN2C(=N)/C(=C\c3ccc(OC(=O)c4ccco4)cc3)C(=O)N=C2S1	u	9%	21µM*	u	-34%	x
CCOC(=O)C(O)(c1ccc(NC(=S)NC(=O)c2ccc(Cl)cc2Cl)c(C)c1)C(F)(F)F (stereo unspecified)	-9%	-4%	2%	u	-18%	10%[59 µM]
CCOC(=O)[C@]12Cc3c(cc(OC)c(OC)c3OC)[C@H]1N(C(C)C)C(=O)c1ccccc12	x	x	13µM*	-8%	x	x
C[N+]1(CC(COCc2ccccc2)OC(=O)Cc2ccccc2)CCOCC1 (stereo unspecified)	-6%	-18%	-26%	40µM*	u	8.9µM*
O=C(CSc1nc(-c2ccc(Cl)cc2)[nH]c(=O)n1)Nc1cccc(Cl)c1	-12%	25%	24µM*	u	-17%	-19%
COc1ccc(-n2c(O)c(/C(C)=N/N3CCCCCC3)c(=O)[nH]c2=O)cc1	-3%	13%	0%	151%	7%	x
C[n+]1cccc(C(=O)NCC2CCCO2)c1 (stereo unspecified)	-2%	16%	-9%	16µM*	-3%	u
CSc1ccc(C(=O)C2CCCN(Cc3cnc(SC)nc3)C2)cc1 (stereo unspecified)	-25%	16%	-17%	-1%	-20%	3%
CN(C)C(=O)Oc1ccnc2cc(Cl)ccc12	-12%	-2%	-2%	8%	-3%	2%
CCCN(CCC)C1CCc2cccc(O)c2C1 (stereo unspecified)	x	23%	-7%	-7%	-19%	24µM*!
Cc1ccc(-n2c(-c3nn(C)c(C)c3Cl)n[nH]c2=S)cc1	-31%	-15%	30µM*	32µM*	u	u
Cc1ccccc1C(=O)Nc1sc2c(c1C(=O)O)CCC(C(C)(C)C)C2 (stereo unspecified)	u	-1%	x	-22%	-35%	10µM*
COCCNC(=O)Cn1cc(/C=C2\C(=O)NC(=O)N(c3ccccc3F)C2=O)c2ccccc21	2%	49%	3µM*	0%	-6%	6%
CC(=Nc1ccc(F)cc1)c1c(O)n(C)c(=O)[nH]c1=O	3%	19%	-10%	0%	-17%	u

Source: PubChem
